# Test results: PubChem BioAssay (EPA / NIEHS)
# Results filed as inconclusive are left out. Some compounds were tested as several samples or in several runs, with calls that do not always agree. The source made the active and inactive calls. The calls were made as follows, unless noted: active = hit-call score of the fitted dose curve at least 0.9, where 1 is the maximum; inactive = score below 0.9.
# Legend:
# [1] = read-out: E-selectin (Homo sapiens) (UniProt P16581); experiment: BSK_SAg_Eselectin: BioMAP Diversity Plus: SAg Assay for Eselectin Biomarker Activity (AID 2283091); settings: primary human HUVEC with PBMC; actives raise or lower the signal
# In short: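 HUVEC co-cultured with PBMC, compound dosed then read at 24 h; E-selectin measured by ELISA. Activity fitted bidirectionally against DMSO as negative control and baseline.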
# [2] = read-out: Monokine induced gamma interferon (MIG), CXCL9 (gene 4283); experiment: BSK_SAg_MIG: BioMAP Diversity Plus: SAg Assay for Monokine induced gamma interferon (MIG) Biomarker Activity (AID 2283092); settings: primary human HUVEC with PBMC; actives raise or lower the signal
# In short: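 HUVEC plus human PBMC co-culture, chemicals dosed and MIG (CXCL9) quantified by ELISA at 24 h. Bidirectional curve fitting against DMSO as negative control and baseline, so both gain and loss of signal count as activity.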
# [3] = read-out: Interleukin-8 (IL8), CXCL8 (gene 3576); experiment: BSK_SAg_IL8: BioMAP Diversity Plus: SAg Assay for Interleukin-8 (IL8) Biomarker Activity (AID 2283094); settings: primary human HUVEC with PBMC; actives raise or lower the signal
# In short: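 ELISA readout of IL-8 from a superantigen-activated endothelial/PBMC primary human co-culture, taken 24 h post-dosing and fitted in both directions against DMSO; parallel SRB total-protein staining flags overt cytotoxicity.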
# [4] = BSK_SAg_Proliferation: Cell Proliferation Assessment in the BioMAP Diversity Plus: SAg Assay (AID 2283095); settings: primary human HUVEC with PBMC;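 also: relative cell number as total protein by SRB absorbance in sub-confluent culture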
# In short: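 Relative cell number in the endothelial cell/PBMC co-culture was quantified at 96 h by SRB staining (0.1% SRB, 10% TCA fixation, read at 560 nm). Curves were fitted in both directions relative to DMSO baseline.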
# [5] = BSK_SAg_SRB: Viability Assessment in the BioMAP Diversity Plus: SAg Assay (AID 2283096); settings: primary human HUVEC with PBMC;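 also: cells read one day after compound addition; hits may be either gain or loss of signal compared with DMSO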
# In short: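 Compounds were added to a human vascular co-culture of umbilical vein endothelium and PBMC. After 24 h, parallel cultures were fixed with 10% TCA, stained with 0.1% sulforhodamine B and read at 560 nm. Gain or loss of signal was fitted relative to DMSO.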
# [6] = biological target: human CYP2A6, CYP2A6 (gene 1548) (UniProt P11509); experiment: NVS_ADME_hCYP2A6: NovaScreen (NVS) CYP450-related Enzyme Activity (ADME) Assay for human CYP2A6 (AID 2283099; active = hit-call score of the fitted dose curve at least 0.9, where 1 is the maximum)
# Sequence of human CYP2A6, CYP2A6 (gene 1548) (P11509 whole entry, looked up): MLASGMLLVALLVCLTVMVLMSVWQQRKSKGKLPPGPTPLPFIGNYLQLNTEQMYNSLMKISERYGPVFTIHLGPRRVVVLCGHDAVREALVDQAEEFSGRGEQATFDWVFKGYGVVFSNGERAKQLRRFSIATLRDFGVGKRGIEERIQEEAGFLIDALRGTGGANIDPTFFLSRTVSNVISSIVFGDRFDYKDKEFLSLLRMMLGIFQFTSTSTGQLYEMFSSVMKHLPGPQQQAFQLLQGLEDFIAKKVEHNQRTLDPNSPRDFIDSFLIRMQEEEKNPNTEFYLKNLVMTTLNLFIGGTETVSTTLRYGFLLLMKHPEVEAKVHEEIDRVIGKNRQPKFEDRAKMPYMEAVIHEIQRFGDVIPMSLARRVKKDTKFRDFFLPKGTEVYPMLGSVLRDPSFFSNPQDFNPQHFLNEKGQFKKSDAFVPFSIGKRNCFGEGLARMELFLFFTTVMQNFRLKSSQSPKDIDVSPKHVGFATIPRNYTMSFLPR
# Procedure: (§1) NVS_ADME_hCYP2A6 is a biochemical, single-readout assay that uses extracted gene-proteins from insect cells in a cell-free assay. Measurements were taken 0.5 hour after chemical dosing in a 96-well plate.NVS_ADME_hCYP2A6 is one of one assay component(s) measured or calculated from the NVS_ADME_hCYP2A6 assay. It is designed to make measurements of enzyme activity, a form of enzyme reporter, as detected with fluorescence intensity signals by Fluorescence technology.Data from the assay component NVS_ADME_hCYP2A6 was analyzed into 1 assay endpoint. This assay endpoint, NVS_ADME_hCYP2A6, was analyzed in the positive analysis fitting direction relative to Acetonitrile as the negative control and baseline of activity. Using a type of enzyme reporter, loss-of-signal activity can be used to understand changes in the enzymatic activity as they relate to the gene CYP2A6. Furthermore, this assay endpoint can be referred to as a primary readout, because this assay has produced multiple assay endpoints where this one serves a enzymatic activity function. To generalize the intended target to other relatable targets, this assay endpoint is annotated to the cyp intended target family, where the subfamily is xenobiotic metabolism.
# (§2) Binding assays used specific radioligands (tritiated, iodinated) with non-radioactive competitive displacement ligands in agonist or antagonist protocols (as indicated) and various reference compounds and inhibitors to titrate specific binding to receptors and transporters. Most enzyme assays (CYPs, kinases, phosphatases, proteases, HDACs) used recombinant protein and specific substrates (fluorescence mostly, some colorimetric and radioactive) and inhibitors, followed by a biochemical separation of substrate and product. All assays for the biochemical HTS were initially run in duplicate at a single concentration (10 uM for CYP450 assays and 25 uM for all others). Assay-chemical combinations meeting a pre-defined threshold (e.g., 30% inhibition and other criteria defined below) were then run in singleton concentration-response format with maximum concentration of 20 uM for CYPs and 50 uM for all others. Each assay was run with positive and negative controls, and concurrent controls on every plate. The follow-up (secondary) screen tested active chemical-pairs in concentration series, as well as a few additional assays not tested in the primary screen, some selected negative inactives, and several cases re-run in the concentration series for confirmatory purposes.
# [7] = biological target: human CYP19A1, CYP19A1 (gene 1588) (UniProt P11511); experiment: NVS_ADME_hCYP19A1: NovaScreen (NVS) CYP450-related Enzyme Activity (ADME) Assay for human CYP19A1 (AID 2283098; active = hit-call score of the fitted dose curve at least 0.9, where 1 is the maximum;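 as to AC50: potency for inhibitors seen as loss of fluorescent enzyme signal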)
# Sequence of human CYP19A1, CYP19A1 (gene 1588) (P11511 whole entry, looked up): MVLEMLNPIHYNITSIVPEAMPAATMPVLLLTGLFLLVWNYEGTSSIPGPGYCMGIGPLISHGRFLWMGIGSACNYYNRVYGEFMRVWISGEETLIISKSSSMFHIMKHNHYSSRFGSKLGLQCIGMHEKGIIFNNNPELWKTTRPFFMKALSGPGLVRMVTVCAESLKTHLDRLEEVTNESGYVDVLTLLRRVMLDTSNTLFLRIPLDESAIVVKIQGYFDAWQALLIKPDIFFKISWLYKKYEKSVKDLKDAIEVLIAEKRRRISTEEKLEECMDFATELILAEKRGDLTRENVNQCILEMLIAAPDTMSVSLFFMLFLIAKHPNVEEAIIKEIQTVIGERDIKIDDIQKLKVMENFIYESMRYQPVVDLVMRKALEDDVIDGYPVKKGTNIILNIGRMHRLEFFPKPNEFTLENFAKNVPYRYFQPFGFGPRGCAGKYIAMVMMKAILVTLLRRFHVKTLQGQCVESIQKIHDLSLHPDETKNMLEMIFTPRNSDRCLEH
# Procedure: as §1, with “NVS_ADME_hCYP19A1” for “NVS_ADME_hCYP2A6”, “gene-proteins” for “gene-proteins from insect cells”, “384-well plate.NVS_ADME_hCYP19A1” for “96-well plate.NVS_ADME_hCYP2A6”, “NVS_ADME_hCYP19A1,” for “NVS_ADME_hCYP2A6,”, “CYP19A1.” for “CYP2A6.”, “steroidogenesis-related.” for “xenobiotic metabolism.”
# as §2, with “Assay-chemical combinations meeting a pre-defined threshold (e.g., 30% inhibition and other criteria defined below) were then run in singleton concentration-response format with maximum concentration of 20 uM for CYPs and 50 uM for all others.” left out
# [8] = BSK_SAg_PBMCCytotoxicity: PBMC Cytotoxicity Assessment in the BioMAP Diversity Plus: SAg Assay (AID 2283093); settings: primary human HUVEC with PBMC;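 also: fitted both ways against DMSO so a hit may be loss or gain of signal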
# In short: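 PBMC viability by Alamar Blue reduction, fluorescence read at 546/580 nm after 6 h dye exposure. Cells were dosed 1 h before SEB plus TSST-1 activation (20 ng/mL final each), then held 90 h; endothelial/PBMC human co-culture.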
# [9] = biological target: human CYP1A1, CYP1A1 (gene 1543) (UniProt P04798); experiment: NVS_ADME_hCYP1A1: NovaScreen (NVS) CYP450-related Enzyme Activity (ADME) Assay for human CYP1A1 (AID 2283100; active = hit-call score of the fitted dose curve at least 0.9, where 1 is the maximum)
# Sequence of human CYP1A1, CYP1A1 (gene 1543) (P04798 whole entry, looked up): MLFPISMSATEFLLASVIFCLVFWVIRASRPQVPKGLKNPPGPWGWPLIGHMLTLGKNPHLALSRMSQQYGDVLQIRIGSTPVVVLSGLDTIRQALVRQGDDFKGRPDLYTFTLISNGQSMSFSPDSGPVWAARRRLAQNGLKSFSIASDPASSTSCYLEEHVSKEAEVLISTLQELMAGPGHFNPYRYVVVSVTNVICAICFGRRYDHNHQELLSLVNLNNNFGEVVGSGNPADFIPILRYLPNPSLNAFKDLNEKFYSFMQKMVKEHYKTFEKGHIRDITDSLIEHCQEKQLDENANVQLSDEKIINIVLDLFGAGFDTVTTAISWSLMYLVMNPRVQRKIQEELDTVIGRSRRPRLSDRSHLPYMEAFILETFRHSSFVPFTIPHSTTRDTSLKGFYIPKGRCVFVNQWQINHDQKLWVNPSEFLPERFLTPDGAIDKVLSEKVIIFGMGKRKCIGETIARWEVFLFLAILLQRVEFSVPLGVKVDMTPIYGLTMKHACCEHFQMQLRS
# In short: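 Cell-free fluorescence assay of recombinant human CYP1A1 activity with a specific substrate, read 1 h after dosing. Compounds were screened in duplicate at 10 uM, then hits tested in concentration-response up to 20 uM; acetonitrile served as baseline.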
# [10] = biological target: human CYP2B6, CYP2B6 (gene 1555) (UniProt P20813); experiment: NVS_ADME_hCYP2B6: NovaScreen (NVS) CYP450-related Enzyme Activity (ADME) Assay for human CYP2B6 (AID 2283101; active = hit-call score of the fitted dose curve at least 0.9, where 1 is the maximum)
# Sequence of human CYP2B6, CYP2B6 (gene 1555) (P20813 whole entry, looked up): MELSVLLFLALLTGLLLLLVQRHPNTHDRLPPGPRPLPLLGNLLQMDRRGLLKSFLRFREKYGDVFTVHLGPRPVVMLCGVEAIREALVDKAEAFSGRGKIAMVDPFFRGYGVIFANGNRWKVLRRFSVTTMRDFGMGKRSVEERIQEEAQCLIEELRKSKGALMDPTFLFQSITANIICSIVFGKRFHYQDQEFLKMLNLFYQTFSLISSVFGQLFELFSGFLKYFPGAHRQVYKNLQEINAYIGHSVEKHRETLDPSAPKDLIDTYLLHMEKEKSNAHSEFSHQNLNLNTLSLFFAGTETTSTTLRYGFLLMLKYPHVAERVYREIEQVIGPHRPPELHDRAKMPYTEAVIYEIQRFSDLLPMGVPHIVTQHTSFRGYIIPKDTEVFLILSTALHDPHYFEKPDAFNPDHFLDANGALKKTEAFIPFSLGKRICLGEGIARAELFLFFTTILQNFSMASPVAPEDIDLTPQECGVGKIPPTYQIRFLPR
# In short: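 Recombinant human CYP2B6 with fluorogenic substrate, read by fluorescence intensity 1 h after dosing. Primary screen in duplicate at 10 uM, actives followed in concentration series; signal loss relative to acetonitrile control.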
# Sequence of E-selectin (Homo sapiens) (P16581 whole entry, looked up): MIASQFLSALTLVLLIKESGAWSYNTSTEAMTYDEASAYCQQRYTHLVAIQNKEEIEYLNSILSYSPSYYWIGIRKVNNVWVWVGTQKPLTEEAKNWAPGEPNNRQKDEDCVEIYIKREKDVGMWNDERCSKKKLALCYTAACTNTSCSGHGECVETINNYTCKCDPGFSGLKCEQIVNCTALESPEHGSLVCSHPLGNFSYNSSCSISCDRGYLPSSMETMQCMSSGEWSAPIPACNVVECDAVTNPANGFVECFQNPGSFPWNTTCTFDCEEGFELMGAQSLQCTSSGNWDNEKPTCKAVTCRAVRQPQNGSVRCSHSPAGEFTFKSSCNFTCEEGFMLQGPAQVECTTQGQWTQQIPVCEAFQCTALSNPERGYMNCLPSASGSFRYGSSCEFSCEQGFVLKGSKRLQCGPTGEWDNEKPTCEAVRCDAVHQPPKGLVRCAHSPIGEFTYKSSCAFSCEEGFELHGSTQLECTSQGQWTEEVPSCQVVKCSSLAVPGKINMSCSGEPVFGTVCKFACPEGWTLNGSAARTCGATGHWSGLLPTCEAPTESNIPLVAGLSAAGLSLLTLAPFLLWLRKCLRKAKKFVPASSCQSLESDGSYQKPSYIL
structure (smiles),measurement,setting,value
O=C1O[C@H]([C@@H](O)CO)C(O)=C1O,outcome,[1],inactive
same,outcome,[2],inactive
same,outcome,[3],inactive
same,outcome,[4],inactive
same,outcome,[5],inactive
Cc1cc2c(cc1C(F)(F)F)N(C(=O)Nc1ccc(Oc3cccnc3C)nc1)CC2,outcome,[1],inactive
same,outcome,[2],inactive
same,outcome,[3],inactive
same,outcome,[4],inactive
CN1C(=O)CC[C@H]1c1cccnc1,outcome,[1],inactive
same,outcome,[2],inactive
same,outcome,[3],inactive
same,outcome,[4],inactive
CCCCCCCCCC(=O)O,outcome,[1],inactive
same,outcome,[2],inactive
same,outcome,[3],inactive
same,outcome,[4],inactive
Cc1ncc(CO)c(CO)c1O,outcome,[1],inactive
same,outcome,[2],inactive
same,outcome,[3],inactive
same,outcome,[4],inactive
same,outcome,[5],inactive
Oc1ccccc1,outcome,[1],inactive
same,outcome,[2],inactive
same,outcome,[3],inactive
same,outcome,[4],inactive
same,outcome,[5],inactive
same,outcome,[6],inactive
C[C@]12CC[C@@H]3c4ccc(O)cc4CC[C@H]3[C@@H]1CC[C@H]2O,outcome,[1],inactive
same,outcome,[2],inactive
same,outcome,[3],inactive
same,AC50,[4],12.4 µM (active)
same,AC50,[7],10 µM (active)
same,outcome,[7],inactive
Cc1occc1C(=O)Nc1ccc(C(=O)N2CCC(F)(F)/C(=C\C(=O)N3CCC(N4CCCCC4)CC3)c3ccccc32)cc1,outcome,[1],inactive
same,outcome,[8],inactive
same,outcome,[3],inactive
same,outcome,[4],inactive
same,outcome,[5],inactive
O=C1c2ccccc2C(=O)N1CCc1noc(-c2ccc(CN3CCCCCC3)s2)n1,AC50,[1],16.9 µM (active)
same,outcome,[2],inactive
same,outcome,[3],inactive
same,outcome,[4],inactive
same,AC50,[9],4.62 µM (active)
OCCO,outcome,[1],inactive
same,outcome,[2],inactive
same,outcome,[3],inactive
same,outcome,[4],inactive
same,outcome,[7],inactive
CCO[Si](CCCNC(N)=O)(OCC)OCC,outcome,[1],inactive
same,outcome,[2],inactive
same,outcome,[3],inactive
same,outcome,[4],inactive
same,outcome,[5],inactive
Cc1cn([C@H]2C[C@H](N=[N+]=[N-])[C@@H](CO)O2)c(=O)[nH]c1=O,outcome,[1],inactive
same,outcome,[2],inactive
same,outcome,[3],inactive
same,outcome,[4],inactive
NCc1cccc(C2CCN(C(=O)c3ccc(C#Cc4ccccc4F)o3)CC2)c1,AC50,[1],23.8 µM (active)
same,AC50,[2],35.1 µM (active)
same,AC50,[3],15.8 µM (active)
same,AC50,[4],7.97 µM (active)
same,AC50,[5],15.2 µM (active)
same,AC50,[6],17.9 µM (active)
same,AC50,[9],7.2 µM (active)
same,AC50,[10],5.71 µM (active)
Cc1ccc2oc(CN(Cc3ccccc3)C(=O)Nc3c(F)cc(F)cc3F)c(-c3ccc(Cl)cc3)c2c1,outcome,[1],inactive
same,outcome,[2],inactive
same,outcome,[3],inactive
same,AC50,[4],6.03 µM (active)
same,outcome,[5],inactive
CC(C)(c1cc(Br)c(O)c(Br)c1)c1cc(Br)c(O)c(Br)c1,AC50,[1],22.1 µM (active)
same,AC50,[2],36.1 µM (active)
same,AC50,[3],30.4 µM (active)
same,AC50,[4],25.4 µM (active)
same,AC50,[5],29.4 µM (active)
CC[C@@H]1C[C@H](N(Cc2cc(C(F)(F)F)cc(C(F)(F)F)c2)C(C)=O)c2cc(C(F)(F)F)ccc2N1C(=O)OC(C)C,outcome,[1],inactive
same,outcome,[2],inactive
same,outcome,[3],inactive
same,outcome,[4],inactive
Cc1c2ccccc2c(C)c2c1ccc1ccccc12,AC50,[1],5.2 µM (active)
same,outcome,[2],inactive
same,AC50,[3],26.4 µM (active)
same,AC50,[5],29.1 µM (active)
O=C(O)c1ccccc1C(=O)OCc1ccccc1,outcome,[1],inactive
same,outcome,[2],inactive
same,outcome,[3],inactive
same,outcome,[4],inactive
same,outcome,[5],inactive
O=C(OCCCCCCOC(=O)c1ccccc1)c1ccccc1,outcome,[1],inactive
same,outcome,[2],inactive
same,outcome,[3],inactive
same,outcome,[4],inactive
O=c1ccc2ccccc2o1,outcome,[1],inactive
same,outcome,[2],inactive
same,outcome,[3],inactive
same,outcome,[4],inactive
CN(C[C@@H](CC[N+]12CCC(C3CCCCC3)(CC1)CC2)c1ccc(Cl)c(Cl)c1)C(=O)c1cc(C(F)(F)F)cc(C(F)(F)F)c1,AC50,[1],13.3 µM (active)
same,AC50,[2],27.8 µM (active)
same,AC50,[3],13.9 µM (active)
same,AC50,[4],5.2 µM (active)
same,AC50,[9],14.8 µM (active)
